Experiments:
Settings in all cases: concentration: 1 μM, replicates: in singlicate; n = 1
JNK3 = system: T1, JNK3
T1 construct: gene MAPK10

KIT-autoinhibited = system: KIT-autoinhibited
KIT = system: KIT
LATS1 = system: LATS1
LATS2 = system: LATS2
LCK = system: LCK
LIMK1 = system: LIMK1
LIMK2 = system: LIMK2
LKB1 = system: T2, LKB1
T2 construct: gene STK11

LOK = system: T3, LOK
T3 construct: gene STK10
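Note: KINOMEscan kinase panel screen.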

Row | Compound | %Inh (JNK3) | %Inh (KIT-autoinhibited) | %Inh (KIT) | %Inh (LATS1) | %Inh (LATS2) | %Inh (LCK) | %Inh (LIMK1) | %Inh (LIMK2) | %Inh (LKB1) | %Inh (LOK)
1 | Cn1cnc2c(N)ncnc21 [SKF-97623] | 0% | 35% | 0% | 22% | 0% | 0% | 0% | 0% | 36% | 4%
2 | COC(=O)C(Cc1ccccc1)NC(=O)NC1CCN(c2ccnc(Nc3ccc(F)cc3)n2)C1 (stereo not shown) [GSK1379714] | 0% | 9% | 11% | 0% | 15% | 21% | 0% | 9% | 21% | 3%
3 | CCn1c(-c2c(N)noc2C)nc2cnccc21 [SB-737856] | 9% | 0% | 0% | 0% | 0% | 10% | 3% | 100% | 0% | 0%
4 | CNc1nc(-c2ccc3c(N)n[nH]c3c2)cc(N2C[C@@H](C(=O)Nc3ccccc3)CC[C@H]2C)n1 [GSK2298859] | 3% | 0% | 4% | 0% | 3% | 22% | 0% | 13% | 7% | 0%
5 | Cn1cncc1-c1cc2c(Nc3ccc(OCc4ccccc4)cc3)ncnc2cn1 [GW281179] | 1% | 0% | 39% | 0% | 0% | 24% | 11% | 6% | 0% | 0%
6 | CSc1ccc(-c2nc3n(c2-c2ccncc2)CCC3)cc1 [SKF-105561] | 59% | 0% | 0% | 31% | 13% | 0% | 0% | 0% | 0% | 8%
7 | O=c1cc(N2CCOCC2)nc2n(Cc3ccccc3F)ccn12 [GSK2297428] | 0% | 0% | 7% | 0% | 0% | 28% | 0% | 1% | 5% | 0%
8 | CC(=O)c1c(C)c2cnc(Nc3ccn(C)n3)nc2n(C2CCCC2)c1=O | 0% | 0% | 0% | 0% | 4% | 8% | 23% | 0% | 0% | 15%
9 | Nc1ncnc2occ(-c3ccc4c(c3)CCN4C(=O)Cc3cc(F)ccc3F)c12 [GSK2645446] | 0% | 0% | 66% | 0% | 19% | 5% | 0% | 22% | 0% | 33%
10 | CC(=O)c1c(C)c2cnc(Nc3ccc(N4CCNCC4)cn3)nc2n(C2CCCC2)c1=O | 0% | 0% | 0% | 15% | 26% | 0% | 0% | 99.5% | 0% | 0%
11 | CN1c2ccc(-c3ccc(C(N)=O)cc3)cc2-c2[nH]ncc2S1(=O)=O | 0% | 20% | 0% | 9% | 0% | 5% | 0% | 0% | 10% | 5%
12 | O=C(Nc1n[nH]c2nc(-c3ccco3)c(Br)cc12)C1CCN(Cc2ccccc2)C1.O=C(O)[C@H](O)[C@@H](O)C(=O)O (stereo not shown) [SB-742034] | 13% | 7% | 22% | 0% | 0% | 5% | 0% | 0% | 37% | 0%
13 | O=C1NC(=O)C(c2ccc(Cl)cc2)=C1Nc1cccc(Cl)c1 [SB-317651] | 54% | 15% | 0% | 0% | 9% | 0% | 0% | 7% | 23% | 0%
14 | NS(=O)(=O)c1cccc(N/C=C2\C(=O)Nc3ccc(S(=O)(=O)Cc4c(Cl)cccc4Cl)cc32)c1 [GSK398099] | 7% | 0% | 15% | 41% | 22% | 13% | 7% | 28% | 0% | 0%
15 | Cc1ccccc1-c1cc(-c2c[nH]nc2-c2ccccn2)ccn1 [GW680061] | 32% | 0% | 39% | 0% | 0% | 5% | 0% | 0% | 0% | 0%
16 | CC(C)c1ccc(O)cc1Nc1ccnc2ccc(C(F)(F)F)cc12 [GW482059] | 0% | 0% | 0% | 0% | 0% | 22% | 0% | 0% | 0% | 0%
17 | CC[C@@H]1CO[C@H](C(=O)Nc2ccccc2)CN1c1cc(-c2ccc3c(N)n[nH]c3c2)nc(NC)n1 [GSK2376236] | 0% | 0% | 17% | 0% | 0% | 30% | 1% | 9% | 5% | 0%

Row | Compound | %Inh (JNK3) | %Inh (KIT-autoinhibited) | %Inh (KIT) | %Inh (LATS1) | %Inh (LATS2) | %Inh (LCK) | %Inh (LIMK1) | %Inh (LIMK2) | %Inh (LKB1) | %Inh (LOK)
18 | Cc1ccc(NC(=O)Nc2ccccc2)cc1-c1ccc(C(=O)Nc2ccncc2)cc1 [GSK1398471] | 8% | 0% | 99.7% | 0% | 0% | 35% | 18% | 0% | 0% | 25%
19 | Fc1ccc(-c2nc[nH]c2-c2ccncc2)cc1 [SB-217360] | 98.6% | 21% | 0% | 0% | 0% | 25% | 0% | 0% | 0% | 16%
20 | Cc1ccc(NC(=O)c2ccc(Cl)cc2)cc1-c1ccc(C(=O)Nc2ccncc2)cc1 [GSK1398467] | 0% | 0% | 99.4% | 0% | 0% | 68% | 0% | 3% | 0% | 0%
21 | Cc1cnc(N)c(/C=C/c2cncc(C(=O)NCCc3ccc(Cl)cc3Cl)c2)c1.Cl [GSK190937] | 4% | 0% | 99.6% | 0% | 36% | 7% | 0% | 2% | 28% | 0%
22 | Cc1ccc(-c2nc(Nc3ccncc3)c3ccccc3n2)s1 [GSK189015] | 14% | 0% | 22% | 0% | 0% | 7% | 31% | 7% | 0% | 1%
23 | CCn1c(-c2ccccc2)nc2cnccc21 [SB-733416] | 7% | 0% | 8% | 0% | 0% | 18% | 20% | 0% | 0% | 0%
24 | Fc1ccc(-c2nc3n(c2-c2ccncc2)CCS3)cc1 [GI98581] | 98.7% | 0% | 15% | 2% | 0% | 26% | 0% | 0% | 11% | 0%
25 | COc1ccc(Nc2nccc(N3CCC(NC(=O)C(C)c4ccc(Cl)cc4)CC3)n2)cc1 (stereo not shown) [GSK1379812] | 10% | 0% | 15% | 32% | 100% | 38% | 2% | 18% | 11% | 0%
26 | COc1ccc(Nc2nccc(N3CCC(NC(=O)C(C)c4ccc(Cl)cc4)C3)n2)cc1 (stereo not shown) [GSK1379735] | 0% | 5% | 31% | 4% | 0% | 33% | 19% | 0% | 0% | 0%
27 | Nc1cccc(-c2ccc3c(N)n[nH]c3c2)n1 [GSK2192730] | 0% | 0% | 14% | 0% | 17% | 0% | 0% | 2% | 7% | 0%
28 | CCc1ccc(-c2ccc3c(c2)-c2n[nH]cc2S(=O)(=O)N3C)cc1 | 0% | 0% | 7% | 0% | 0% | 4% | 0% | 0% | 17% | 3%
29 | Cc1nccc(-c2c(-c3ccc(F)cc3)ncn2CCCN2CCOCC2)n1.Cl [SB-282975] | 43% | 9% | 0% | 0% | 0% | 27% | 11% | 10% | 0% | 9%
30 | COc1ccc(CSc2nnc(-c3ccc4nccn4c3)o2)cc1C(F)(F)F | 0% | 10% | 0% | 24% | 23% | 4% | 0% | 0% | 6% | 3%
31 | COc1ccc(CSc2nnc(-c3ccc4ncsc4c3)o2)cc1C(F)(F)F | 0% | 0% | 18% | 12% | 0% | 0% | 0% | 0% | 2% | 0%
32 | CNc1nc(-c2ccc3c(N)n[nH]c3c2)cc(N2C[C@@H](C(=O)NC3CCCCC3)OC[C@H]2C)n1 [GSK2375584] | 0% | 7% | 20% | 0% | 15% | 19% | 8% | 24% | 0% | 0%
33 | COc1ccc(Nc2nccc(-c3ccc(NC(=O)c4cc5cc(F)ccc5[nH]4)cc3)n2)cc1 [GSK1229496] | 3% | 0% | 11% | 0% | 1% | 0% | 38% | 7% | 15% | 0%
34 | COc1ccc(CSc2nnc(-c3ccc4c(c3)CCO4)o2)cc1 | 0% | 0% | 0% | 0% | 0% | 0% | 0% | 0% | 6% | 0%

Source: publication PMC5540273 (PLoS ONE, 2017)
